The whole screen tested about 5,500 compounds, of which about 2,000 (36%) were called active. Inconclusive results (about 18%) are left out. Rule as the data show it: active = normalized growth mostly below about 0.91 (no sharp cut-off); inconclusive = no clear call, values can overlap the other calls; inactive = mostly above about 0.92. Some of the results follow.
Assay: chemical genetic growth profiling, strain panel (AID 1159580);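 also: tested at 20 µM; growth read once vehicle control cultures reached saturation at 30 °C; 1 = growth at the plate median or of vehicle wells; lower values mean less growth of the strain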
Details: growth OD

Measured: normalized growth

O=C(CCCN1CC=C(n2c(=O)[nH]c3ccccc32)CC1)c1ccc(F)cc1
inactive: S. cerevisiae deletion strains, locus YJR075W, strain HOC1, hits give low values 0.98 | S. cerevisiae deletion strains, locus YKL009W, strain mrt4, hits give low values 0.939 | S. cerevisiae deletion strains, locus YKL068W, hits give low values 0.989 | S. cerevisiae deletion strains, locus YKL085W, strain MDH1 (second series), hits give low values 0.994 | S. cerevisiae deletion strains, locus YKL085W, strain MDH1, hits give low values 0.994 | S. cerevisiae deletion strains, locus YKL160W, strain elf1, hits give low values 0.977 | S. cerevisiae deletion strains, locus YKL190W, strain CNB1, hits give low values 0.99 | S. cerevisiae deletion strains, locus YKR001C, strain vps1, hits give low values 0.981 | S. cerevisiae deletion strains, locus YKR026C, strain gcn3, hits give low values 0.948 | S. cerevisiae deletion strains, locus YKR091W, strain srl3, hits give low values 0.967 | S. cerevisiae deletion strains, locus YLL001W, strain dnm1, hits give low values 0.957 | S. cerevisiae deletion strains, locus YLL026W, hits give low values 0.968 | S. cerevisiae deletion strains, locus YLL041C, strain sdh2, hits give low values 0.988 | S. cerevisiae deletion strains, locus YLR027C, strain aat2, hits give low values 0.979 | S. cerevisiae deletion strains, locus YLR039C, strain RIC1, hits give low values 0.969 | S. cerevisiae deletion strains, locus YLR058C, strain SHM2, hits give low values 0.967 | S. cerevisiae deletion strains, locus YLR102C, strain apc9, hits give low values 0.989 | S. cerevisiae deletion strains, locus YLR113W, strain HOG1, hits give low values 0.971 | S. cerevisiae deletion strains, locus YLR221C, strain rsa3, hits give low values 0.976 | S. cerevisiae deletion strains, locus YLR258W, strain gsy2, hits give low values 0.987 | S. cerevisiae deletion strains, locus YLR262C, strain YPT6 (second series), hits give low values 0.954 | S. cerevisiae deletion strains, locus YLR262C, strain YPT6, hits give low values 0.942 | S. cerevisiae deletion strains, locus YLR268W, strain sec22, hits give low values 1.05 | S. cerevisiae deletion strains, locus YLR320W, strain mms22, hits give low values 0.986 | S. cerevisiae deletion strains, locus YLR330W, strain CHS5, hits give low values 0.986 | S. cerevisiae deletion strains, locus YLR342W, strain FKS1 (second series), hits give low values 0.944 | S. cerevisiae deletion strains, locus YLR342W, strain FKS1, hits give low values 0.974 | S. cerevisiae deletion strains, locus YLR357W, strain rsc2, hits give low values 0.951 | S. cerevisiae deletion strains, locus YLR370C, strain arc18, hits give low values 0.972 | S. cerevisiae deletion strains, locus YLR371W, strain rom2, hits give low values 0.949 | S. cerevisiae deletion strains, locus YLR384C, strain iki3, hits give low values 0.961 | S. cerevisiae deletion strains, locus YLR418C, strain cdc73, hits give low values 0.968 | S. cerevisiae deletion strains, locus YML016C, strain PPZ1, hits give low values 0.987 | S. cerevisiae deletion strains, locus YML032C, strain rad52, hits give low values 0.993 | S. cerevisiae deletion strains, locus YML120C, strain ndi1, hits give low values 1 | S. cerevisiae deletion strains, locus YML124C, strain tub3, hits give low values 0.975 | S. cerevisiae deletion strains, locus YMR058W, strain fet3, hits give low values 0.99 | S. cerevisiae deletion strains, locus YMR078C, strain ctf18, hits give low values 0.979 | S. cerevisiae deletion strains, locus YMR125W, strain sto1, hits give low values 0.944 | S. cerevisiae deletion strains, locus YMR129W, hits give low values 0.987 | S. cerevisiae deletion strains, locus YMR205C, strain PFK2, hits give low values 0.951 | S. cerevisiae deletion strains, locus YMR223W, strain ubp8, hits give low values 0.955 | S. cerevisiae deletion strains, locus YMR231W, strain pep5, hits give low values 0.979 | S. cerevisiae deletion strains, locus YMR263W, strain SAP30, hits give low values 0.987 | S. cerevisiae deletion strains, locus YMR307W, strain GAS1, hits give low values 0.974 | S. cerevisiae deletion strains, locus YNL067W, strain RPL9B, hits give low values 0.999 | S. cerevisiae deletion strains, locus YNL071W, strain lat1, hits give low values 0.982 | S. cerevisiae deletion strains, locus YNL128W, strain TEP1, hits give low values 0.98 | S. cerevisiae deletion strains, locus YNL153C, strain GIM3, hits give low values 0.985 | S. cerevisiae deletion strains, locus YNL183C, strain NPR1, hits give low values 0.925 | S. cerevisiae deletion strains, locus YNL209W, strain ssb2, hits give low values 0.975 | S. cerevisiae deletion strains, locus YNL233W, strain BNI4, hits give low values 0.992 | S. cerevisiae deletion strains, locus YNL248C, strain rpa49, hits give low values 0.981 | S. cerevisiae deletion strains, locus YNL250W, strain rad50, hits give low values 0.971 | S. cerevisiae deletion strains, locus YNL271C, strain bni1, hits give low values 0.995 | S. cerevisiae deletion strains, locus YNL298W, strain CLA4, hits give low values 0.982 | S. cerevisiae deletion strains, locus YNL307C, strain MCK1, hits give low values 0.968 | S. cerevisiae deletion strains, locus YNL322C, strain KRE1 (second series), hits give low values 0.984 | S. cerevisiae deletion strains, locus YNL322C, strain KRE1, hits give low values 0.987 | S. cerevisiae deletion strains, locus YNR049C, strain mso1, hits give low values 0.972 | S. cerevisiae deletion strains, locus YNR052C, strain pop2, hits give low values 0.992 | S. cerevisiae deletion strains, locus YOL006C, strain TOP1, hits give low values 0.996 | S. cerevisiae deletion strains, locus YOL012C, strain htz1 0.899 | S. cerevisiae deletion strains, locus YOL147C, strain pex11, hits give low values 0.991 | S. cerevisiae deletion strains, locus YOR001W, strain rrp6, hits give low values 0.955 | S. cerevisiae deletion strains, locus YOR061W, strain CKA2, hits give low values 0.97 | S. cerevisiae deletion strains, locus YOR070C, strain gyp1, hits give low values 0.99 | S. cerevisiae deletion strains, locus YOR080W, strain dia2, hits give low values 0.963 | S. cerevisiae deletion strains, locus YOR083W, strain WHI5, hits give low values 0.978 | S. cerevisiae deletion strains, locus YOR106W, strain vam3, hits give low values 0.933 | S. cerevisiae deletion strains, locus YOR136W, strain idh2, hits give low values 0.983 | S. cerevisiae deletion strains, locus YOR144C, strain elg1, hits give low values 0.988 | S. cerevisiae deletion strains, locus YOR184W, strain ser1, hits give low values 0.967 | S. cerevisiae deletion strains, locus YOR231W, strain MKK1, hits give low values 0.992 | S. cerevisiae deletion strains, locus YOR265W, strain rbl2, hits give low values 0.981 | S. cerevisiae deletion strains, locus YOR270C, strain vph1, hits give low values 0.956 | S. cerevisiae deletion strains, locus YOR290C, strain snf2, hits give low values 0.98 | S. cerevisiae deletion strains, locus YOR316C, strain cot1, hits give low values 0.98 | S. cerevisiae deletion strains, locus YPL051W, strain arl3, hits give low values 0.98 | S. cerevisiae deletion strains, locus YPL055C, strain LGE1, hits give low values 0.955 | S. cerevisiae deletion strains, locus YPL078C, strain atp4, hits give low values 0.949 | S. cerevisiae deletion strains, locus YPL106C, strain sse1, hits give low values 0.967 | S. cerevisiae deletion strains, locus YPL240C, strain hsp82, hits give low values 0.979 | S. cerevisiae deletion strains, locus YPL241C, strain CIN2, hits give low values 0.992 | S. cerevisiae deletion strains, locus YPL256C, strain CLN2, hits give low values 0.991 | S. cerevisiae deletion strains, locus YPR119W, strain clb2, hits give low values 0.989 | S. cerevisiae deletion strains, locus YPR141C, strain kar3, hits give low values 0.973 | S. cerevisiae deletion strains, locus YPR163C, strain tif3, hits give low values 0.989 | S. cerevisiae deletion strains, locus YPR167C, strain met16, hits give low values 0.991 | S. cerevisiae deletion strains, strain wtn01, hits give low values 0.991 | S. cerevisiae strains, strain wild type, hits give low values 0.979
